Reference: PubChem BioAssay AID1159580 (chemical genetic matrix, 2015)
The whole screen tested about 5,500 compounds, of which about 2,000 (36%) were called active. Another 18% or so got no clear call; they are omitted. No stated cut-off is given here; in the data, active means normalized growth mostly below about 0.91 (no sharp cut-off); inconclusive means no clear call, values can overlap the other calls; inactive means mostly above about 0.92. This is one part of the list.

Assay: chemical genetic growth profiling, strain panel (AID 1159580);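 further: tested at 20 µM; growth read once vehicle control cultures reached saturation at 30 °C; 1 = growth at the plate median or of vehicle wells; lower values mean less growth of the strain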
Settings: S. cerevisiae deletion strains, growth OD
[1] = locus YAL013W, strain DEP1, hits give low values
[2] = locus YBR229C, strain ROT2, hits give low values
[3] = locus YCL061C, strain MRC1, hits give low values
[4] = locus YDL101C, strain DUN1, hits give low values
[5] = locus YDL134C, strain PPH21, hits give low values
[6] = locus YDR150W, strain NUM1, hits give low values
[7] = locus YEL061C, strain CIN8, hits give low values
[8] = locus YGR078C, strain PAC10, hits give low values
[9] = locus YHR030C, strain SLT2, hits give low values
[10] = locus YHR087W, strain rtc3, hits give low values
[11] = locus YJR043C, strain POL32, hits give low values
[12] = locus YJR075W, strain HOC1, hits give low values
[13] = locus YKL190W, strain CNB1, hits give low values
[14] = locus YLR039C, strain RIC1, hits give low values
[15] = locus YLR058C, strain SHM2 (second series), hits give low values
[16] = locus YLR085C, strain ARP6, hits give low values
[17] = locus YLR262C, strain YPT6, hits give low values
[18] = locus YML094W, strain GIM5, hits give low values
[19] = locus YMR219W, strain ESC1, hits give low values
[20] = locus YMR263W, strain SAP30, hits give low values
[21] = locus YMR307W, strain GAS1, hits give low values
[22] = locus YNL128W, strain TEP1, hits give low values
[23] = locus YNL153C, strain GIM3, hits give low values
[24] = locus YNL298W, strain CLA4 (second series), hits give low values
[25] = locus YNL322C, strain KRE1, hits give low values
[26] = locus YNR030W, strain Alg12, hits give low values
[27] = locus YPL055C, strain LGE1, hits give low values
[28] = locus YPL241C, strain CIN2, hits give low values
[29] = locus YPR135W, strain CTF4, hits give low values
[30] = locus YJL187C, strain SWE1, hits give low values

Measured: normalized growth

Cn1c2c(c(=O)n(C)c1=O)CN(CCCCCCO)CN2
inactive: [1] 1 | [2] 1.01 | [3] 1.01 | [4] 1 | [5] 1.02 | [6] 0.982 | [7] 1.01 | [8] 0.999 | [9] 1.07 | [10] 1 | [11] 0.99 | [12] 1.01 | [13] 0.994 | [14] 1.02 | [15] 1 | [16] 1.1 | [17] 1.03 | [18] 1.05 | [19] 1 | [20] 1 | [21] 1.04 | [22] 1.01 | [23] 0.999 | [24] 1.1 | [25] 0.998 | [26] 1.04 | [27] 1.02 | [28] 1.05 | [29] 1.02

S=C1NCN(CCN2CCCC2)CN1
inactive: [1] 1 | [2] 0.996 | [3] 0.988 | [4] 0.984 | [5] 0.975 | [6] 0.96 | [7] 1.03 | [8] 0.997 | [9] 1.04 | [10] 1.04 | [30] 1.01 | [11] 0.986 | [12] 0.997 | [13] 0.977 | [14] 0.991 | [15] 1.01 | [16] 0.98 | [17] 0.972 | [18] 1 | [19] 1.01 | [20] 1 | [23] 0.993 | [24] 0.987 | [25] 0.995 | [26] 0.994 | [27] 1.01 | [28] 0.973 | [29] 0.962

CCCCCCCCCCCCN1CNC(=S)NC1
active: [1] 0.804 | [2] 0.81 | [3] 0.68 | [4] 0.652 | [5] 0.451 | [7] 0.441 | [8] 0.813 | [9] 0.291 | [10] 0.767 | [30] 0.688 | [11] 0.727 | [12] 0.858 | [13] 0.515 | [16] 0.141 | [18] 0.513 | [19] 0.786 | [20] 0.782 | [23] 0.801 | [24] 0.325 | [26] 0.419 | locus YOL006C, strain TOP1, hits give low values 0.123 | [27] 0.541 | [28] 0.484 | [29] 0.382
inactive: [6] 0.846 | [14] 0.985 | [15] 0.988 | [17] 1.01 | [25] 0.956

Cc1ccc(C(=O)Nc2ccc(S(=O)(=O)O)c3cc(S(=O)(=O)O)cc(S(=O)(=O)O)c23)cc1NC(=O)c1cccc(NC(=O)Nc2cccc(C(=O)Nc3cc(C(=O)Nc4ccc(S(=O)(=O)O)c5cc(S(=O)(=O)O)cc(S(=O)(=O)O)c45)ccc3C)c2)c1
inactive: [1] 1.03 | locus YAL021C, strain ccr4, hits give low values 1.03 | locus YAL026C, strain drs2, hits give low values 1 | locus YAL030W, strain snc1, hits give low values 1.01 | locus YAL040C, strain CLN3, hits give low values 0.968 | locus YBL061C, strain skt5, hits give low values 1.01 | locus YBR009C, strain hhf1, hits give low values 0.98 | locus YBR023C, strain chs3, hits give low values 1.04 | locus YBR171W, strain sec66, hits give low values 1.03 | locus YBR231C, strain swc5, hits give low values 1.02 | locus YBR279W, strain paf1, hits give low values 1.02 | locus YCL011C, strain gbp2, hits give low values 1.02 | locus YCL016C, strain dcc1, hits give low values 1.03 | locus YCL061C, strain MRC1 (second series), hits give low values 1 | [3] 1.03 | locus YCL069W, strain vba3, hits give low values 1.01 | locus YCR088W, strain abp1, hits give low values 1.01 | locus YDL005C, strain med2, hits give low values 1.02 | locus YDL040C, strain nat1, hits give low values 1.01 | locus YDR001C, strain nth1, hits give low values 1.01 | locus YDR069C, strain doa4, hits give low values 1.02 | locus YDR137W, strain rgp1, hits give low values 1.05 | [6] 0.998 | locus YDR159W, strain sac3, hits give low values 1 | locus YDR195W, strain ref2 1.02 | locus YDR297W, strain sur2, hits give low values 1.01 | locus YDR334W, strain swr1, hits give low values 1.03 | locus YDR335W, strain msn5, hits give low values 1.02 | locus YDR363W, strain ESC2, hits give low values 1.01 | locus YDR392W, strain spt3, hits give low values 0.975 | locus YEL003W, strain gim4, hits give low values 1.01 | locus YEL037C, strain rad23, hits give low values 1.01 | locus YEL061C, strain CIN8 (second series), hits give low values 1.01 | locus YER002W, strain NOP16, hits give low values 1.03 | locus YER015W, strain faa2, hits give low values 0.999 | locus YER016W, strain bim1, hits give low values 1.01 | locus YER111C, strain swi4, hits give low values 1.03 | locus YER155C, strain BEM2 (second series), hits give low values 1.03 | locus YFR010W, strain ubp6, hits give low values 1.01 | locus YGL167C, strain pmr1, hits give low values 1.01 | locus YGL173C, strain kem1, hits give low values 1.02 | locus YGL227W, strain vid30, hits give low values 1.03 | locus YGL240W, strain doc1, hits give low values 1.04 | locus YGL253W, strain hxk2, hits give low values 1.03 | locus YGR229C, strain SMI1, hits give low values 1.04 | locus YHR013C, strain ard1, hits give low values 1.05 | locus YHR027C, strain rpn1, hits give low values 1.03 | [9] 1.11 | locus YHR079C, strain IRE1, hits give low values 1.1 | locus YHR142W, strain chs7, hits give low values 1.04 | locus YJL092W, strain hpr5, hits give low values 1.02 | locus YJL095W, strain BCK1 (second series), hits give low values 1.01 | locus YJL095W, strain BCK1, hits give low values 1.09 | locus YJL115W, strain asf1, hits give low values 1.03 | locus YJL129C, strain trk1, hits give low values 1.07 | locus YJL154C, strain vps35, hits give low values 1.03 | locus YJL164C, strain tpk1, hits give low values 1 | locus YJL166W, strain qcr8, hits give low values 1.03 | [30] 1.02 | locus YJR066W, strain TOR1, hits give low values 0.998 | [12] 1.01 | locus YKL160W, strain elf1, hits give low values 1.05 | locus YKR026C, strain gcn3, hits give low values 1.02 | locus YKR091W, strain srl3, hits give low values 1.01 | locus YLL001W, strain dnm1, hits give low values 1.07 | locus YLL026W, hits give low values 1.01 | locus YLL041C, strain sdh2, hits give low values 1.02 | locus YLR027C, strain aat2, hits give low values 1.02 | locus YLR113W, strain HOG1, hits give low values 1.12 | locus YLR221C, strain rsa3, hits give low values 1.03 | locus YLR258W, strain gsy2, hits give low values 1 | locus YLR262C, strain YPT6 (second series), hits give low values 1.04 | locus YLR320W, strain mms22, hits give low values 1.07 | locus YLR342W, strain FKS1, hits give low values 1.02 | locus YLR357W, strain rsc2, hits give low values 1.03 | locus YLR370C, strain arc18, hits give low values 1.03 | locus YLR384C, strain iki3, hits give low values 1.01 | locus YML120C, strain ndi1, hits give low values 1.04 | locus YMR058W, strain fet3, hits give low values 1.03 | locus YMR125W, strain sto1, hits give low values 1.06 | locus YMR129W, hits give low values 1.01 | locus YMR205C, strain PFK2, hits give low values 1.06 | locus YMR231W, strain pep5, hits give low values 1.01 | [21] 0.993 | locus YNL071W, strain lat1, hits give low values 1.02 | [22] 1.01 | locus YNL175C, strain NOP13, hits give low values 1.02 | locus YNL183C, strain NPR1, hits give low values 1 | locus YNL197C, strain WHI3, hits give low values 1 | locus YNL209W, strain ssb2, hits give low values 1.02 | locus YNL224C, strain SQS1, hits give low values 1.02 | locus YNL248C, strain rpa49, hits give low values 1.06 | locus YNL322C, strain KRE1 (second series), hits give low values 1.03 | [25] 1.04 | locus YNR049C, strain mso1, hits give low values 1.01 | locus YOR001W, strain rrp6, hits give low values 0.967 | locus YOR070C, strain gyp1, hits give low values 1.02 | locus YOR080W, strain dia2, hits give low values 1.01 | locus YOR083W, strain WHI5 (second series), hits give low values 0.997 | locus YOR083W, strain WHI5, hits give low values 1.04 | locus YOR106W, strain vam3, hits give low values 1.05 | locus YOR231W, strain MKK1, hits give low values 1.11 | locus YOR265W, strain rbl2, hits give low values 1.01 | locus YOR270C, strain vph1, hits give low values 1.11 | locus YOR290C, strain snf2, hits give low values 1.06 | locus YPL051W, strain arl3, hits give low values 1.05 | [27] 1.02 | locus YPL078C, strain atp4, hits give low values 1.06 | locus YPL106C, strain sse1, hits give low values 1.01 | locus YPL240C, strain hsp82, hits give low values 1.01 | [28] 1 | locus YPL256C, strain CLN2, hits give low values 1.14

CSc1c(-c2ccccc2)c(N)nn1S(=O)(=O)c1ccccc1
active: [30] 0.0597
inactive: [1] 0.99 | [2] 0.982 | [3] 0.993 | [4] 0.978 | [5] 0.998 | [6] 0.979 | [7] 0.967 | [8] 0.98 | [9] 0.913 | [10] 0.973 | [11] 1.01 | [12] 0.971 | [14] 0.836 | [15] 0.996 | [16] 0.849 | [17] 0.901 | [18] 0.944 | [19] 1 | [20] 0.983 | [21] 0.815 | [22] 0.97 | [23] 1 | [24] 0.907 | [25] 0.987 | [26] 0.951 | [27] 0.994 | [28] 0.943 | [29] 0.945
